# According to paper PMC4336329 (PLoS ONE, 2015):
# The campaign covered roughly 310,000 compounds. About 14,000 (4.5%) showed an effect of 50% or more. Effects have a minus sign here. What follows is part of a selection rich in strong results, with near analogues and random picks from the rest.
# Molecular target: human ether-à-go-go-related gene (hERG) potassium channel (human, UniProt Q12809)
# Assay: primary screen, population patch clamp on CHO cells stably expressing hERG; higher = less effect of the substance
# 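Also: peak tail current of the secondary pulse compared with the same well before compound.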
# Sequence of human ether-à-go-go-related gene (hERG) potassium channel (Q12809 whole entry, looked up): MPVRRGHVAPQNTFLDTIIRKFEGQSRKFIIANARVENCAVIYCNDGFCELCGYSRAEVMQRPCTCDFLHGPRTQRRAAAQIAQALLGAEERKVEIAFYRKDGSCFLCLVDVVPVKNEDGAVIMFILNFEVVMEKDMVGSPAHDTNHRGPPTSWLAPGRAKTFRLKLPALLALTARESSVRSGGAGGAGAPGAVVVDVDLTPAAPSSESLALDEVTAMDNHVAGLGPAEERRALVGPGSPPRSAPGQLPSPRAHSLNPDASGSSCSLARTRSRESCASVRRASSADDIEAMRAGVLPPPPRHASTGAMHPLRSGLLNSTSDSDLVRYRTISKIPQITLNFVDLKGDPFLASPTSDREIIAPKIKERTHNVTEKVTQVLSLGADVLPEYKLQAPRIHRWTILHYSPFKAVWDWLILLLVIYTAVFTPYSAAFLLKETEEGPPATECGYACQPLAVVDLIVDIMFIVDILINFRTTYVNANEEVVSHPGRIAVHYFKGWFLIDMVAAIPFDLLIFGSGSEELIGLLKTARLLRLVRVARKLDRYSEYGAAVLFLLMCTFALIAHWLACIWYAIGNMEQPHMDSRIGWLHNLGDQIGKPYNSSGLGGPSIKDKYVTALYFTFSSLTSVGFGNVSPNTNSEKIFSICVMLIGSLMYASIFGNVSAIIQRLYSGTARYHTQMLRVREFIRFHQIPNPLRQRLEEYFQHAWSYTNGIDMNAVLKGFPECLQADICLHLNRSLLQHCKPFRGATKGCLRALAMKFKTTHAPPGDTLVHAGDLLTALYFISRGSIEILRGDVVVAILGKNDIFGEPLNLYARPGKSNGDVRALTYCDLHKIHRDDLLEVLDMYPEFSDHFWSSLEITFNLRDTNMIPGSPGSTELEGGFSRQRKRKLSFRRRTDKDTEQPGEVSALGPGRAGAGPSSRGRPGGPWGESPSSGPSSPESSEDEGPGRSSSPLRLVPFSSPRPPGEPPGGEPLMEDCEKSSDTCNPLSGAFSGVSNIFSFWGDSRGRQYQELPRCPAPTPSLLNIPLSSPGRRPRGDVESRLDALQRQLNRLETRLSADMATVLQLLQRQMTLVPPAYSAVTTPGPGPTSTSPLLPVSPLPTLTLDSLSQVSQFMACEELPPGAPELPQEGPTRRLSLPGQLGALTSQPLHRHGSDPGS
row,Compound,"hERG current change (%, negative = inhibition) at 10uM [%]"
1,O=C(C(=O)N1CCCC1)c1c[nH]c2ccccc12,7.14
2,O=C(NCCc1ccccn1)c1ccc(OC2CCN(Cc3ccccn3)CC2)cc1,2.88
3,COc1ccccc1N1CCN(C(=O)CCc2c[nH]c3ccccc23)CC1,3.69
4,CN1CCc2c(sc3c2C(=O)NC(c2ccccn2)N3)C1 (centres unmarked),-1.35
5,CCOc1ccc(C(=O)OCCN(C)C)cc1.Cl,-10.3
6,CC(=O)N1CCN(C(=O)c2cc(-c3ccc(C)o3)nc3ccccc23)CC1,-10.1
7,CCOC(=O)C1CCCN(S(=O)(=O)c2ccc3c4c(cccc24)C(=O)N3CC)C1 (centres unmarked),-63.5
8,Cc1ccccc1NC(=O)COc1ccc(Br)cc1CNCCCO.Cl,-15.6
9,CC1CCN(C(C)C(=O)Nc2ccccc2-c2ccccc2)CC1.O=C(O)C(=O)O (centres unmarked),-15.4
10,CCOc1ccc2c(CC)cc(=O)oc2c1OCC,-18.9
11,CCOc1ccc(N(CC(=O)NCc2ccc(F)cc2)C(=O)c2ccco2)cc1,-54.6
12,O=C(c1ccc2nc(N3CCOCC3)sc2c1)N1CCCC1,-10.8
13,CCCSc1nsc(NC(=O)C(c2ccccc2)c2ccccc2)n1,19.3
14,Cc1ccc(NC(=O)CNc2ccccc2CN(C)C2CCCCC2)cc1,-59.1
15,c1cncc(N=c2scc(-c3cccc4ccccc34)n2CCCn2ccnc2)c1,-56.5
16,CCN(CC(=O)Nc1cccc(OC)c1)CC(=O)Nc1ccc(C)cc1Cl,-10.4
17,Cc1ccc(Nc2ncnc3c2nnn3Cc2ccccc2)cc1,8.07
18,COCCNC(=S)N/N=C(\C)c1ccc(-n2ccnc2)cc1,-66.2
19,CCn1c(SCC(=O)NCC(=O)Nc2ccc(F)cc2)nnc1-c1cccs1,-25.1
20,C=C1SC(=Nc2c(C)cccc2Cl)N(C(=O)c2sc3ccccc3c2Cl)C12CCCCC2,25.8
21,O=C(COc1ccccc1C(=O)NCC1CCCO1)Nc1ccc(Cl)cc1Cl (centres unmarked),-14
22,Cc1cc2ccccc2n1CCNC(=O)c1cccs1,-0.757

row,Compound,"hERG current change (%, negative = inhibition) at 10uM [%]"
1,O=C(CN(C1CCCCC1)S(=O)(=O)c1ccccc1)N1CCCC1,-59.3
2,CCN1CCN(C2CCCCC2NS(=O)(=O)c2ccc(Cl)cc2)CC1 (centres unmarked),-61.8
3,Cc1nc2cc(NS(=O)(=O)c3ccccc3)ccc2n1C,9.21
4,Cc1ccc(C)c(N2CCN(CCN3CCCCC3)CC2)c1.Cl,-3.6
5,COc1ccc(Nc2nc(Nc3ccc(OC)cc3)nc(-n3[nH]c(=O)c(C)c3C)n2)cc1,-10.1
6,Cc1ccc(C2(c3ccccc3)NC(=O)N(CC(=O)NCc3ccco3)C2=O)cc1C (centres unmarked),-50.4
7,Cc1nn(C)c(Oc2cccc(Cl)c2)c1C(=O)Nc1ccc(F)cc1,-15.3
8,O=C1CC2(CCCC2)Oc2ccc(F)cc21,-8.58
9,CN(C)C1(CNC(=O)Nc2ccccc2)CCCCC1,-3.27
10,COc1ccc(CNC(=O)C2(CC3CC(c4ccccc4)=NO3)CCN(C(=O)c3cccc(O)c3)CC2)cc1 (centres unmarked),-68.2
11,O=C(N/N=C/c1cccnc1)c1cccc(F)c1,2.67
12,CC(=O)N(Cc1nc2sc(C)c(C)c2c(=O)[nH]1)C1CCCC1,21.8
13,Cc1ccc(C(C)C)c(O)c1,19.7
14,CCCCN1C(=O)c2ccc(C(=O)Nc3ccc(S(=O)(=O)N(C)C)cc3)cc2C1=O,-0.448
15,COCCCN(C)C1CCN(C(=O)Nc2ccc(F)cc2)CC1,-28.8
16,CN(C(=O)COC(=O)c1ccc(-c2ccc(O)cc2)cc1)C1CCS(=O)(=O)C1 (centres unmarked),10.8
17,COc1ccc2sc(N(CCCN(C)C)C(=O)c3ccc(S(=O)(=O)N4CCCC4)cc3)nc2c1.Cl,-43.9
18,COc1ccc(C(=O)c2c3ccc(C(F)(F)F)cc3[n+]([O-])n2CCC[NH3+])cc1.[Cl-],-73.3
19,O=C(OCc1ccccc1)C1=NNC2C(=O)N(Cc3ccccc3)C(=O)C12 (centres unmarked),16.2
20,O=C(C1=C(O)C(=O)N(c2ncccn2)C1c1ccc(Cl)cc1)c1ccco1 (centres unmarked),7.37
21,O=C(NC(=S)Nc1ccc2[nH]c(=O)[nH]c2c1)c1ccccc1[N+](=O)[O-],-8.83
22,CN(Cc1ccc(OC(F)F)cc1)Cc1nc2c(Br)cc(Br)cc2c(=O)[nH]1,-5.29
